This note sets out measurements from PubChem BioAssay (NCATS).

Assay [1] has as its target Cellular tumor antigen p53 (Homo sapiens) (UniProt P04637). In words: Primary qHTS for small molecule compounds that upregulate eGFP-tagged delta133p53alpha (in N-terminal) cells. (AID 2060322). Further: nearly all actives have a fitted effect of over 75% in size. Further: potency means the concentration at half of the fitted maximal effect.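 On activation: cells pre-induced with doxycycline then dosed without doxycycline; 0% = DMSO vehicle and 100% = reference activator.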 The conditions noted are these: NCI-H358 eGFP-delta133p53alpha fluorescence, 24 h; activation: stronger effect = higher value. The gist of the method: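 NCI-H358 cells pre-induced 24 h with 10 ng/ml doxycycline for eGFP-delta133p53alpha, plated dox-free and exposed 24 h at 37C to titrated compounds. Fixed, Hoechst-stained; gated GFP peak intensity by laser scanning cytometry, normalized to DMSO (0%) and 57.5 uM 5-azacytidine (100%).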
(In qHTS, concentration-response curves come from the screen itself.)

Assay [2] deals with Aldehyde dehydrogenase, mitochondrial (Homo sapiens) (UniProt P05091). In words: qHTS for Inhibitors of the Aldehyde Dehydrogenase Family (ALDH2) Primary screen (AID 2061308).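 Further: plate controls were vehicle for no effect and reference inhibitor for full effect; nearly all actives have a fitted effect of over 55% in size.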 The conditions noted are these: ALDH2 enzyme inhibition qHTS, 1536-well; series mostly up to 56 µM.
Assay [3] addresses Retinaldehyde dehydrogenase 3 (Homo sapiens) (UniProt P47895). In words: qHTS for Inhibitors of the Aldehyde Dehydrogenase Family (ALDH1A3) Primary screen (AID 2061315).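 Further: plate controls were DMSO vehicle for no effect and reference inhibitor for full effect.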 The conditions noted are these: ALDH inhibition qHTS; series mostly up to 56 µM.

Inconclusive results are not listed. Values without a mark were called inactive. Activity calls are given as the source filed them. The call rests on the fitted dose curve; in most records, active means well fitted curve in the direction sought with a large enough effect; inconclusive means small, poorly fitted or top-dose-only effect, or another doubt; inactive means no such curve, though single readings can be large; an effect the other way counts as inactive or inconclusive.

Chain of Cellular tumor antigen p53 (Homo sapiens) (P04637 whole entry, looked up): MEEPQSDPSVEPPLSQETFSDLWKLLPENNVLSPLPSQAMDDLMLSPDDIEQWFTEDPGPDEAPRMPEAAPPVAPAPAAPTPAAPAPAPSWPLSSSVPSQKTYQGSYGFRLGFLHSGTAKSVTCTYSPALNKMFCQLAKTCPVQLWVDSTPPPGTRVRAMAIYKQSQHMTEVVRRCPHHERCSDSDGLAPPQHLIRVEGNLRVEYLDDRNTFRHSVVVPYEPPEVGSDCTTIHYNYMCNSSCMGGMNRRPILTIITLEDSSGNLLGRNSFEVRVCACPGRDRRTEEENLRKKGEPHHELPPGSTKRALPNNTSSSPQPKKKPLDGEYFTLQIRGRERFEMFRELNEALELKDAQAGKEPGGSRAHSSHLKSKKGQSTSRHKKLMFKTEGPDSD

Consider `CC1CC(=O)[C@]2(O)C(C(=O)OCCc3ccc(O)cc3)=CO[C@@H](O[C@@H]3O[C@H](CO)[C@@H](O)[C@H](O)[C@H]3O)[C@H]12` (some centres not stated), for which the activation in assay [1] was -18.3%. In addition, the Potency entry in assay [2] and in assay [3] was “inactive” each time.

For the molecule `O=C1C=CC(O)(/C=C/C(=O)OC[C@H]2O[C@@H](Oc3ccc(O)cc3)[C@H](O)[C@@H](O)[C@@H]2O)C=C1`, the activation in assay [1] is 6.25%. Further, the Potency result in assay [2] and in assay [3] was “inactive” each time.

`CC[C@]1(O)CC2CN(CCc3c([nH]c4ccccc34)[C@@](C(=O)OC)(c3cc4c(cc3OC)N(C=O)[C@H]3[C@@](O)(C(=O)OC)[C@H](OC(C)=O)[C@]5(CC)C=CCN6CC[C@]43[C@@H]65)C2)C1` (some centres not stated): the activation in assay [1] was -0.333%. Further, the Potency result in assay [2] and in assay [3] was “inactive” each time.

In the case of `C=CC1C(OC2OC(CO)C(O)C(O)C2O)OC=C(C(=O)OC)C1CC(=O)OCC1C(C)C(O)CC1C(CO)COC(=O)CC1C(C(=O)O)=COC(OC2OC(CO)C(O)C(O)C2O)/C1=C\C` (configuration not stated), the activation in assay [1] is -16%. The Potency result in assay [2] and in assay [3] was “inactive” in each case.

Take `C[C@@H]1C[C@@H]([C@@H](O)C(C)(C)O)O[C@H]2C[C@@]3(C)C(=C12)C[C@H](O)[C@H]1[C@@]2(C)CCC(=O)C(C)(C)C2CC[C@@]13C` (some centres not stated): the activation in assay [1] was -6.87%. The Potency entry in assay [2] and in assay [3] was “inactive” in each case.

For the molecule `CC(C)(O)C1CC=C(C(=O)OC[C@H]2O[C@@H](OC(=O)C3=CCC(C(C)(C)O)CC3)[C@H](O)[C@@H](O)[C@@H]2O)CC1` (some centres not stated), the activation in assay [1] was -8.4%. Moreover, the Potency result in assay [2] and in assay [3] was “inactive” in each case.

In the case of `C=CC(C)(C)C12CC3C(=O)NC(Cc4cnc[nH]4)C(=O)N3C1Nc1ccccc12` (configuration not stated), the activation in assay [1] was 13.4%. The Potency entry in assay [2] and in assay [3] was “inactive” throughout.

In the case of `CC(C)=CCC/C(C)=C/Cc1ccc(O)c(C2OC(=O)c3cc(C(=O)O)cc(O)c32)c1O` (configuration not stated), the activation in assay [1] is -1.53%. The Potency entry in assay [2] and in assay [3] was “inactive” throughout.

As to `C=C1CC[C@@]2(OC1)O[C@H]1CC3[C@@H]4CC=C5C[C@@H](O)C[C@@H](O[C@@H]6OC[C@H](O)[C@H](O)[C@H]6O[C@@H]6O[C@@H](C)[C@H](O)[C@@H](O)[C@H]6O)[C@]5(C)C4CC[C@]3(C)[C@H]1[C@@H]2C` (some centres not stated), the activation in assay [1] is -26%. Also, the Potency result in assay [2] and in assay [3] was “inactive” throughout.

Turning to `CC(=O)OCC(=O)[C@@]12O[C@@H]1C[C@H]1[C@@H]3CC=C4C[C@@H](O)CC[C@]4(C)[C@H]3CC[C@@]12C`, the activation in assay [1] is 29%. The Potency result in assay [2] and in assay [3] was “inactive” throughout.

Take `C[C@@H]1O[C@@H](O[C@H]2CC[C@@]3(C)C(CC[C@]4(C)C3CC=C3[C@@H]5CC(C)(C)CC[C@]5(C(=O)O[C@@H]5O[C@H](CO)[C@@H](O)[C@H](O)[C@H]5O)CC[C@]34C)[C@]2(C)CO)[C@H](O)[C@H](O[C@@H]2O[C@H](CO)[C@@H](O)[C@H](O)[C@H]2O)[C@H]1O` (some centres not stated): the activation in assay [1] is -6.11%. Further, the Potency entry in assay [2] and in assay [3] was “inactive” throughout.

Turning to `C[C@@H]1[C@H]2[C@H](O[C@@H]3O[C@H](CO)[C@@H](O)[C@H](O)[C@H]3O)OC=C(C(=O)O)[C@H]2C[C@@H]1OC(=O)/C=C/c1ccc(O)cc1`, the activation in assay [1] was 18.8%. Also, the Potency result in assay [2] and in assay [3] was “inactive” throughout.

In the case of `COc1ccc(C2(O)c3ccccc3NC(=O)C2O)cc1` (configuration not stated), the activation in assay [1] was -3.82%. Moreover, the Potency result in assay [2] and in assay [3] was “inactive” in each case.

As for `CCN(CC)C(=O)c1ccc(Nc2nc(OCC3CCCCC3)c3[nH]cnc3n2)cc1`, the activation in assay [1] is 8.04%. In addition, the Potency entry in assay [2] and in assay [3] was “inactive” in each case.

On to `O=C(O)Cc1cn([C@@H]2OC[C@@H](O[C@@H]3O[C@H](CO)[C@@H](O)[C@H](O)[C@H]3O)[C@H](O)[C@H]2O[C@@H]2O[C@H](CO)[C@@H](O)[C@H](O)[C@H]2O)c2ccccc12`, for which the activation in assay [1] is -7.63%. The Potency result in assay [2] and in assay [3] was “inactive” in each case.

With `COC(=O)C1=CO[C@@H](O[C@@H]2O[C@H](CO)[C@@H](O)[C@H](O)[C@H]2O)[C@H]2[C@@H]1C=C[C@]21C=C([C@H](C)OC(=O)/C=C/c2ccc(O)cc2)C(=O)O1`, the Potency in assay [1] was 2510 nM (active). Besides, the Potency entry in assay [2] and in assay [3] was “inactive” in each case.

For the molecule `C[C@@H]1CC[C@H]2C(C)(C)[C@H](O)[C@H](O)C[C@]2(C)[C@@]12Cc1c(O)cc3c(c1O2)CNC3=O`, the activation in assay [1] is -3.82%. Besides, the Potency result in assay [2] and in assay [3] was “inactive” in each case.

With `CC1=C2CC(=O)C(C)CC/C=C(\C)CC2OC1=O` (configuration not stated), the activation in assay [1] is 8.93%. Further, the Potency result in assay [2] and in assay [3] was “inactive” in each case.

For the molecule `C[C@@H]1CC[C@]2(C(=O)O[C@@H]3O[C@H](CO)[C@@H](O)[C@H](O)[C@H]3O)CC[C@]3(C)C(=CCC4[C@@]5(C)C[C@@H](O)[C@H](O)[C@@](C)(C(=O)O[C@H]6[C@H](O)C[C@@]7(C)C(CC[C@]8(C)C7CC=C7[C@H]9[C@](C(=O)O[C@@H]%10O[C@H](CO)[C@@H](O)[C@H](O)[C@H]%10O)(CC[C@@H](C)[C@@]9(C)O)CC[C@]78C)[C@@]6(CO)C(=O)O)C5CC[C@]43C)[C@@H]2[C@]1(C)O` (some centres not stated), the activation in assay [1] is 0%. For the same molecule, the results for the activity change, negative = inhibition in assay [2] and in assay [3] were -16.3% [at 11.2 µM] and -6.62% [at 11.2 µM], respectively.
